The test system of assay [1] is XIP peptide (Xip251-270) binding. Briefly: small-molecule binders of XIP peptide, primary screen, biochemical, small-molecule microarray, fluorescence 635/667 nm, 0.1 µg/mL protein (AID 1182). The note with it: fluorescent protein binding, 635 nm, higher = more signal, called active from +8 up or from −8 down.
Assay [2] deals with XIP peptide (Xip251-270). Put plainly: small-molecule binders of XIP peptide, primary screen, biochemical, small-molecule microarray, fluorescence 635/667 nm, 0.5 µg/mL protein (AID 1183). The note with it: small-molecule microarray binding, fluorescence 635 nm; higher = more signal.
Assay [3] in a line: Plasmodium falciparum growth inhibition, primary screen, strain 3D7, DAPI fluorescence, 100 nL (AID 1184).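 Also: parasites grown inside human red blood cells in medium with human serum.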 As to conditions: P. falciparum 3D7 growth, 3 d, higher = more signal.
Assay [4] concerns the target Homeobox protein Hox-A13 (Mus musculus) (UniProt Q62424). Briefly: inhibitors of HoxA13-DNA binding, primary screen, biochemical, fluorescence polarization, labeled oligonucleotide (AID 1185). As to conditions: 15 min, higher = more signal, called active from +8 up or from −8 down.
A short description of assay [5]: inhibitors of hydroxyurea-induced Chk1 phosphorylation, primary screen, imaging, HeLa, phospho-Chk1 antibody, percent positive cells (AID 1186). The note with it: hydroxyurea-induced phospho-Chk1 immunofluorescence imaging, higher = more signal.
A short description of assay [6]: inhibitors of hydroxyurea-induced Chk1 phosphorylation, primary screen, imaging, HeLa, phospho-Chk1 nuclear intensity (AID 1187). As to conditions: hydroxyurea-induced phospho-Chk1 immunofluorescence imaging, higher = more signal.

Each structure is given as a SMILES string. The source made the active and inactive calls. Unless noted, no rule for the calls is given here.

Sequence of Homeobox protein Hox-A13 (Mus musculus) (Q62424 whole entry, looked up): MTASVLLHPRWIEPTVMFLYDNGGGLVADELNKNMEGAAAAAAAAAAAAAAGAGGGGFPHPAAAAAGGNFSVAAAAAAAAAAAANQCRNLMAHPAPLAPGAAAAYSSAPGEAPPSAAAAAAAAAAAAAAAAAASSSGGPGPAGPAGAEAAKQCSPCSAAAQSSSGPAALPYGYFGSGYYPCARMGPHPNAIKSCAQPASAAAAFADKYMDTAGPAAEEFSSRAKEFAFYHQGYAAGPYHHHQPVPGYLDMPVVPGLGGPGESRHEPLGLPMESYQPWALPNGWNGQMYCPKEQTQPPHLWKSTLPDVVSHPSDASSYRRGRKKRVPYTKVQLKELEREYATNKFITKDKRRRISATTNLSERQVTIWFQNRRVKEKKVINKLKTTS

Take `COc1cc(CO)cc(I)c1O[C@H]1C=C(C(=O)NCCO)C[C@@H](N(C(=O)c2cc3ccccc3oc2=O)C2CCCCCC2)[C@@H]1O`: the composite z-score in assay [1] is -0.207 (inactive); in assay [2], 0.466. For the same compound, the z-score in assay [3] is -1.8; in assay [4], -7.6 (inactive); in assay [5] it was 0.21 (inactive); in assay [6], 0.722 (inactive).
Take `O=C(NC1CC1)[C@@H]1c2ccccc2C(=O)N(Cc2cc(F)cc(C(F)(F)F)c2)[C@H]1c1ccc(CO)cc1`: the composite z-score in assay [1] was -0.414 (inactive); in assay [2], 0.716. Further, the z-score in assay [3] is -0.247; in assay [4] it was -3.5 (inactive); in assay [5] it was 0.135 (inactive); in assay [6] it was -0.0928 (inactive).
Take `COC(=O)[C@@]1(Cc2ccccc2)[C@H]2c3cc(C(=O)N(C)C)n(Cc4ccc(OC)c(OC)c4)c3C[C@H]2CN1C(=O)c1ccccc1`: the figures for the composite z-score in assay [1] and in assay [2] were 0.713 (inactive) and 0.664, respectively. For the same compound, the z-score in assay [3] is -1.44; in assay [4], -4.39 (inactive); in assay [5], 0.639 (inactive); in assay [6], 0.614 (inactive).
As to `O=C(O)[C@@]1(CCS(=O)(=O)c2ccccc2)N=C(c2ccc(OCCCO)cc2)O[C@H]1c1ccccc1`, the composite z-score in assay [1] was 1.15 (inactive); in assay [2], 0.392. In addition, the z-score in assay [3] was -0.471; in assay [4], -5.76 (inactive); in assay [5], 0.0733 (inactive); in assay [6], 0.0816 (inactive).
`O=C1OCCC=C[C@H]2OC34C=CCN(c5ccc(Cl)cc5)C(=O)[C@H]3N(CCCO)C(=O)[C@@H]4C12` (stereo partly specified): the composite z-score in assay [1] is -0.869 (inactive); in assay [2] it was -0.481. In addition, the z-score is -1.83 in assay [3], -3.2 (inactive) in assay [4], -0.511 (inactive) in assay [5] and -0.536 (inactive) in assay [6].
Consider `CCCCCN1CC=CC23O[C@@H]4C=CCOC(=O)[C@@H]4[C@H]2C(=O)N(C(C)CO)[C@@H]3C1=O` (stereo partly specified), for which the composite z-score was 0.379 (inactive) in assay [1] and -0.0756 in assay [2]. In addition, the z-score in assay [3] is 0.795; in assay [4] it was -4.96 (inactive); in assay [5], 0.719 (inactive); in assay [6], 0.149 (inactive).
As for `COc1ccc([Si](C)(C)[C@@H]2[C@@H](CCn3cc(CCO)nn3)O[C@]3(C(=O)N(Cc4cccc(N5C(=O)c6cccc7cccc5c67)c4)c4ccccc43)[C@H]2C)cc1`, the composite z-score is 1.49 (inactive) in assay [1] and 0.589 in assay [2]. The z-score in assay [3] is -2.81; in assay [4], -2.66 (inactive); in assay [5], -0.953 (inactive); in assay [6], -0.813 (inactive).
`C=CCN1C(=O)[C@]2(O[C@H](CCO)[C@@H]([Si](C)(C)c3ccc(OC)cc3)[C@@H]2C)c2cc(N(C=O)c3ccccc3)ccc21`: the composite z-score in assay [1] is 1.94 (inactive); in assay [2], 0.749. Also, the z-score in assay [3] is -2.52; in assay [4], -3.67 (inactive); in assay [5] it was -1.11 (inactive); in assay [6], -0.984 (inactive).
As for `C[N+](C)(C)CCCCCCNC(=O)[C@H]1C[C@H]2C(=O)N[C@@H](Cc3ccccc3)C(=O)N2[C@H]1c1cccc(OCCO)c1`, the composite z-score is 0.875 (inactive) in assay [1] and 0.817 in assay [2]. Moreover, the z-score was -0.463 in assay [3], -5.91 (inactive) in assay [4], 0.685 (inactive) in assay [5] and 0.484 (inactive) in assay [6].
As for `O=C1O[C@@H](c2ccccc2)[C@@H](c2ccccc2)N2[C@@H](c3ccccc3OCCO)[C@]3(C(=O)Nc4ccccc43)[C@@H](C(=O)O)[C@H]12`, the composite z-score in assay [1] was 1.14 (inactive); in assay [2], 0.457. The z-score in assay [3] was -0.6; in assay [4] it was -6.35 (inactive); in assay [5] it was 0.405 (inactive); in assay [6], 0.5 (inactive).
Take `CCCCCCc1nc(-c2ccc(-c3ccc(Cl)c(Cl)c3)o2)c(C)c2c1[Si](C(C)C)(C(C)C)OC2`: the values for the composite z-score in assay [1] and in assay [2] were -0.376 (inactive) and 0.148, respectively. Moreover, the z-score was -2.4 in assay [3], -2.13 (inactive) in assay [4], 0.394 (inactive) in assay [5] and 0.251 (inactive) in assay [6].
As to `COCCCNC(=O)[C@@H]1c2ccccc2C(=O)N(Cc2ccccc2)[C@H]1c1ccc(CO)cc1`, the composite z-score in assay [1] was -0.267 (inactive); in assay [2], 0.401. For the same compound, the z-score was 0.207 in assay [3], -1.77 (inactive) in assay [4], -0.0813 (inactive) in assay [5] and -0.452 (inactive) in assay [6].
Turning to `O=C(CS)NCCCCCNC(=O)[C@@H]1C[C@@H]2C(=O)NCC(=O)N2[C@@H]1c1cccc(OCCO)c1`, the composite z-score was 1.96 (inactive) in assay [1] and 0.343 in assay [2]. Also, the z-score in assay [3] was 0.082; in assay [4] it was -3.25 (inactive); in assay [5] it was -0.128 (inactive); in assay [6] it was 0.361 (inactive).
Take `COC(=O)[C@@]1(Cc2ccccc2)[C@H]2c3cc(C(=O)N4CCCC4)n(Cc4ccc(O)c(OC)c4)c3C[C@H]2CN1C(=O)c1ccccc1`: the composite z-score in assay [1] is 0.469 (inactive); in assay [2], -0.333. Moreover, the z-score in assay [3] is -1.32; in assay [4], -4.6 (inactive); in assay [5], 1.13 (inactive); in assay [6], 0.678 (inactive).
Turning to `COCCOC(=O)N1C(=O)[C@@]2(c3cc(C#CCCO)ccc31)[C@H](c1ccc(OCCO)cc1)N1[C@H](c3ccccc3)[C@H](c3ccccc3)OC(=O)[C@H]1[C@@H]2C(N)=O`, the composite z-score in assay [1] is 0.464 (inactive); in assay [2] it was 0.779. Besides, the z-score in assay [3] is -0.222; in assay [4], -1.33 (inactive); in assay [5], -0.0438 (inactive); in assay [6] it was 0.51 (inactive).
In the case of `COC(=O)[C@@]1(CCC(=O)OC(C)(C)C)N=C(c2ccc(OCCCO)cc2)O[C@H]1c1ccccc1`, the results for the composite z-score in assay [1] and in assay [2] were 0.485 (inactive) and 0.732, respectively. Also, the z-score was -2.43 in assay [3], -4.58 (inactive) in assay [4], -0.17 (inactive) in assay [5] and 0.284 (inactive) in assay [6].
